BoNT-A LC inh2 = BoNT A light chain protease inhibition | multiplex microsphere protease substrate cleavage, flow cytometry | inhibition, % at 10 µM | hit rate 0.17% among 360,000; also: plate controls were buffer without enzyme for full effect and enzyme alone for no effect
Anthrax LF inh2 = inhibitors of Bacillus anthracis lethal factor protease. AID 588501. multiplex microsphere protease cleavage assay, LF. P15917. inhibition, % at 10 µM. hit rate 0.12% among 360,000; also: plate controls were buffer without enzyme for full effect and enzyme alone for no effect
Autofluor counter = compound fluorescence in toxin protease inhibitor counterscreen; compound autofluorescence counterscreen, microsphere flow cytometry; stronger effect = higher value; hit rate 3.1% among 360,000; fluorescence intensity (concentration not given with the values); in the data active = fluorescence intensity above about 16000; inconclusive = no clear call, values can overlap the other calls
BoNT-F LC inh = inhibitors of Botulinum neurotoxin F light chain protease; hit rate 0.22% among 360,000; AID 588497; Multiplex microsphere protease cleavage assay, flow cytometry; inhibition, % at 10 µM; in the data active = inhibition above about 35%, passing the limit was not always enough; inconclusive = no clear call, values can overlap the other calls; also: plate controls were buffer without enzyme for full effect and enzyme alone for no effect
Numbers without * were called inactive; ? = inconclusive. Hits are enriched below; roughly 3.5% of the tested compounds scored in any of these assays. Rule as the data show it, unless noted: active = inhibition above about 30%; inconclusive = no clear call, values can overlap the other calls; inactive = below that.

SMILES	BoNT-A LC inh2	Anthrax LF inh2	Autofluor counter	BoNT-F LC inh
COc1ccc(S(=O)(=O)N(C)C[C@H]2Oc3ccc(NC(=O)NC4CCCCC4)cc3C(=O)N([C@H](C)CO)C[C@@H]2C)cc1	-1	-6	2959	3
Cc1csc(NC(=O)CSc2nnc3ncccn23)n1	-4	0	22164*	-6
Cc1cccc(C)c1N1C(=O)[C@@H]2C(c3ccccc3Cl)=NO[C@@H]2C1=O	0	-2	5482	8
O=C(O)CC1Cc2ccccc2C1C(=O)O (stereo not drawn)	-1	-3	4488	7
O=C(COc1cccc(Cl)c1)Nc1ccccc1N1CCCCC1	3	0	4941	-1
CCNCCOC(c1ccccc1)c1ccccc1	?	-12	18751*	2
Nc1cc(N)nc(SCC(=O)Nc2ccccc2)n1	-3	-1	5387	-41
CCc1ccc(C(=O)OCC(=O)N(CCOC)c2c(N)n(Cc3ccccc3)c(=O)[nH]c2=O)cc1	11	12	5761	47*
Cc1cc2cc(C(c3nnnn3CC3CCCO3)N3CCCc4ccccc43)c(=O)[nH]c2cc1C (stereo not drawn)	1	1	24311*	-11
COc1cc(C(=O)Nc2nc3ccccc3[nH]2)ccc1OC(F)F	0	-11	4408	2
CCc1sc(C(=O)N2CCN(S(C)(=O)=O)CC2)cc1Br	-2	0	23583*	0
Cc1cccc(N2CCN(CC(O)COCc3cccs3)CC2)c1C (stereo not drawn)	-1	-1	2084	-4
Cc1cc(C(=O)Nc2sc(C)c(C)c2C#N)c(C)o1	?	2	16457*	-2
CCNC(=O)C1(C)CCN(Cc2ccc(-c3ccccc3)cc2)C1 (stereo not drawn)	0	1	3819	1
COc1ccc(CCNC(=O)[C@@H](NC(=O)N2CC(=O)Nc3ccccc32)C(C)C)cc1OC	1	-1	5224	-3
Cn1c(SCC(=O)Nc2ccccc2-c2ccccc2)nnc1-c1ccco1	-1	-4	16441*	-2
O=C(NC1CCOC1=O)c1ccccc1 (stereo not drawn)	0	1	3733	3
Cc1csc(C)[n+]1CC(=O)c1ccccc1	-1	8	3957	48*
Cn1c(=O)c2c(nc(NCc3ccc4c(c3)OCO4)n2Cc2ccccc2Cl)n(C)c1=O	-3	-1	17237*	-7
Cc1nnc(SCC(=O)NCc2cccs2)n1-c1ccccc1	1	2	8288	1
CCOC(=O)c1c(NC(=O)CSc2nncs2)sc(C)c1C	0	-4	2452	4
O=C(COC(=O)c1ccccn1)NCc1ccc(Cl)cc1Cl	-3	-1	9588	-7
O=C(Cn1nc(-c2ccccc2)ccc1=O)NCCN1CCN(c2cccc(Cl)c2)CC1	-2	-3	21385*	-6
CC(C)OC(=O)CSc1nnc(-c2cnccn2)n1Cc1ccco1	0	2	3271	3
C=COCCNC(=O)C1CC(=O)N(c2ccc(C)cc2)C1 (stereo not drawn)	-1	-6	24393*	-7
SMILES	BoNT-A LC inh2	Anthrax LF inh2	Autofluor counter	BoNT-F LC inh
CC(C)(C)CC(=O)NC(=S)Nc1ccccc1C(F)(F)F	-3	-1	24827*	-3
COc1ccc(C2CC(c3ccccc3)=NN2S(=O)(=O)c2ccc(C)cc2)c(OC)c1 (stereo not drawn)	1	20	20530*	30
CCOC(=O)C[n+]1c(C)csc1C	0	-3	8387	2
O=C(CN1CCC(C(=O)c2ccc(F)cc2)CC1)Nc1ccc(F)cc1	0	-1	8496	6
CCOCC(=O)Nc1nc2ccc(OCC)cc2s1	1	0	3790	12
O=C(c1cc2ccccc2oc1=O)N1CCN(C(=O)C2CCCO2)CC1 (stereo not drawn)	-8	-4	25648*	-7
Cc1ccc(NC(=O)COC(=O)CCC2CCCC2)c(Br)c1	2	-2	6431	-1
COc1cc(S(=O)(=O)N2CCN(c3ccccc3F)CC2)ccc1Cl	-1	-3	20773*	-3
Cc1cc(-c2ccccc2)nc(=O)[nH]1	-1	-1	4132	-8
O=C(NCC12CC3CC(CC(C3)C1)C2)c1nn2cccnc2c1Cl	0	-4	16281*	1
COC(=O)c1cn(C(=O)c2ccc(C)cc2)c2ccccc12	0	-2	2725	-4
O=C(NCc1ccc(Cl)cc1)c1cc(S(=O)(=O)N2CCCCC2)c[nH]1	-1	1	5850	-2
O=S1CCCSC1c1cccnc1 (stereo not drawn)	2	-5	21912*	-1
COc1ccc(NC(C)=O)cc1NC(=O)CSc1nnc(-c2ccc(F)cc2)n1N	0	-3	20810*	-2
CCCc1ccc(OCc2ccc(C(=O)OC)o2)c(OC)c1	1	-2	23181*	1
CCN(CC)CCNC(=O)c1c(C)oc2cc(Br)c(OC)cc12	4	-4	21610*	7
CCCOc1ccccc1C1CC(=O)Nc2cc3c(cc21)OCCO3 (stereo not drawn)	0	1	4558	24
CN(C)N(C(=O)c1cc(-c2cccs2)nn1-c1ccccc1)C1CCS(=O)(=O)C1 (stereo not drawn)	-1	-8	3398	-6
COc1ccc(C(=O)NCC(=O)Nc2ccc(F)cc2)cc1OC	?	0	16515*	-2
CCn1c(SCC(=O)NNC(=O)c2ccccc2)nnc1-c1ccncc1	?	-3	22311*	-3
O=C(NCCCn1ccnc1)c1sc2cccc(F)c2c1Cl	5	5	21856*	4
Cc1cc(=O)[nH]c2c(C)c(N)ccc12	1	0	23024*	-2
O=C(CCn1c(=O)oc2ccccc21)NCCN1CCc2ccccc2C1	1	1	20382*	5
Cc1ccccc1OCCCCCn1ccnc1	-2	0	24874*	-4
Cc1ccc(-c2nc(CSCC(=O)N3CCCC3)c(C)o2)cc1	-3	-4	23517*	-4
SMILES	BoNT-A LC inh2	Anthrax LF inh2	Autofluor counter	BoNT-F LC inh
CC[C@@H](C)[C@H](NC(=O)Cc1c(C)c2c(cc(C)c3c(C)c(C)oc32)oc1=O)C(=O)O	2	-11	3639	38*
CC(=O)Nc1ccc(S(=O)(=O)N2CCN(S(=O)(=O)c3ccc(NC(C)=O)cc3)CC2)cc1	0	7	3611	0
Cc1cccc2[nH]c3c(N4CCN(C(=O)c5ccco5)CC4)ncnc3c12	-3	-3	24618*	-8
COc1ccc(S(=O)(=O)Nc2cccc(NC(C)=O)c2)cc1	-7	-4	17504*	-9
Cc1nn(C)c(C)c1/C=C(\C#N)S(=O)(=O)c1ccc(F)cc1	0	0	3609	-6
COc1ccc(-c2oc3ncnc(NCCCN4CCOCC4)c3c2-c2ccc(OC)cc2)cc1	0	0	10421	-14
Cc1cc(C)n(CCc2nc(-c3cccs3)cs2)n1	0	-1	2263	-17

Bioassay records deposited in PubChem BioAssay by NMMLSC.
